Screening results (PubChem BioAssay)
CYP2C19 act: increases human CYP2C19 enzyme activity | P33261 | 96,000 tested, under 10 active | recombinant CYP2C19, luciferin-H EGE luminescence; hits give high values; 0 = fully inhibited enzyme, 1 = untreated enzyme | activation factor at 5 µM;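 active = activation factor of at least 2 at 5 µM in the primary screen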
CYP2C19 inhib: blocks human cytochrome P450 2C19 | inhibition, % at 5 µM | AID 778 | 21% of 96,000 active | CYP2C19 Supersomes, luciferin-H EGE luminescence, 30 min | P33261;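 active = CYP2C19 inhibition above a set limit at 5 µM in the primary screen, cut at about 50% in these data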
CYP2C9 act: CYP2C9 (human) activation. P11712. recombinant CYP2C9, luciferin-H conversion, luminescence; hits give high values; factor 1 = untreated enzyme, 0 = blocked. activation factor at 5 µM. 1.4% of 96,000 active. AID 1024;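 active = activation factor of 2 or more for CYP2C9 at a 5 µM dose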
EphB4 ephrin blk: antagonists of human EphB4-ephrin-B2 interaction | P54760 | EphB4 LBD / TNYL-RAW-Alexa532 peptide, fluorescence polarization | inhibition, % at 7 µM | 0.15% of 97,000 active | AID 720;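 active = inhibition above the screen-wide mean inhibition plus 3 SD, cut at about 15% in these data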
Target sequence (P54760 whole entry, looked up, the tested form may be a part): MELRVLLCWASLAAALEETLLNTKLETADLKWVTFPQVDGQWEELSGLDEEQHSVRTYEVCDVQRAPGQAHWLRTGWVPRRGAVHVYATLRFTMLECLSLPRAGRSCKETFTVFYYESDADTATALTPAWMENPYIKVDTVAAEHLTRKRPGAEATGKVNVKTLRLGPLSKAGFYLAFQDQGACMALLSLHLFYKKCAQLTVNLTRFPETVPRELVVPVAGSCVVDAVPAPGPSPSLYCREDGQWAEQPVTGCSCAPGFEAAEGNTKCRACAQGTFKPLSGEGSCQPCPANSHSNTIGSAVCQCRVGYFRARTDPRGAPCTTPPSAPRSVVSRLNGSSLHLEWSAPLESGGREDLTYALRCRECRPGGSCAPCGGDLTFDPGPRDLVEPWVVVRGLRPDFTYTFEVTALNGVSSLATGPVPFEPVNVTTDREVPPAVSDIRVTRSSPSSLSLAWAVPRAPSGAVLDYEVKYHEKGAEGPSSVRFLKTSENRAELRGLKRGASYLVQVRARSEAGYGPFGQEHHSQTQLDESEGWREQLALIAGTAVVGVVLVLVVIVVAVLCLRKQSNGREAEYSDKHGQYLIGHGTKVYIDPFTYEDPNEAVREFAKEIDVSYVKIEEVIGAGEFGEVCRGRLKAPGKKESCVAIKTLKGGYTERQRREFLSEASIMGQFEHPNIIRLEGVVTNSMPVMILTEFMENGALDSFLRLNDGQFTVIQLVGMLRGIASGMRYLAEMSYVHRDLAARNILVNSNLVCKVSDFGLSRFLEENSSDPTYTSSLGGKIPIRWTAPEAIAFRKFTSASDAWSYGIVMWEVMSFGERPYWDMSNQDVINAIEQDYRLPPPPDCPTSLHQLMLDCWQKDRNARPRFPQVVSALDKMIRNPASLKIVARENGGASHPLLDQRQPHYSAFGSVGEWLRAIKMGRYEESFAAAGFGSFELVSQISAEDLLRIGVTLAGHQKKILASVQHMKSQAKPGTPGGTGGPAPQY
CYP2C9 inhib: human CYP2C9 inhibition. 20% of 96,000 active. inhibition, % at 5 µM. AID 777. P11712. CYP2C9 Supersomes, luciferin-H conversion, luminescence;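 active = blocking of liver enzyme CYP2C9 beyond about 50% at 5 µM, limit read from the data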
A number is an active result; – = inactive; · = not tested or not shown. A selection: hits, their analogues and other compounds. The true share with any hit is near 27%.

SMILES	CYP2C19 act	CYP2C19 inhib	CYP2C9 act	EphB4 ephrin blk	CYP2C9 inhib
COc1ccc(C(=O)NCC(=O)O)cc1	–	–	–	–	–
CCCCSc1nnc([C@@H](NC(=O)OC(C)(C)C)C(C)C)o1	–	50.2	–	–	–
O=C(O)c1ccccc1C(=O)N1CCN(c2cccc(Cl)c2)CC1	·	·	·	–	·
Cc1ccc(C2C(C#N)=C(N)Oc3n[nH]c(C)c32)cc1 (stereo not given)	–	–	–	–	–
O=C(CN(CC1CCCO1)S(=O)(=O)c1ccc(S(=O)(=O)NC2CC2)cc1)Nc1ccccc1 (stereo not given)	–	74	–	–	97
Cc1cc(C)n(C(=O)CNC(=O)c2ccco2)n1	–	–	–	–	–
CC(C)C(C)(C#N)NC(=O)CSc1nnc(-c2ccncc2)n1Cc1ccccc1 (stereo not given)	–	80	–	–	52
COc1cccc(-c2ccc(=O)n(CC(=O)Nc3ccc(C(=O)N4CCCC4)cc3)n2)c1	–	54.9	–	–	–
Cc1ccc(-c2cc(C(F)(F)F)n3nc(C(=O)NCCCn4ccnc4)cc3n2)cc1C	–	88.2	–	–	80.5
Cc1onc(-c2ccccc2Cl)c1C(=O)OCC(=O)Nc1ccc2c(c1)OCO2	–	99	–	·	88
CCCC1C2C(=O)N(c3ccccc3)C(=O)C2ON1c1ccccc1 (stereo not given)	–	56	–	–	55
COc1ccc(NC(=O)C2CCCN(S(=O)(=O)c3ccc4c(c3)oc(=O)n4C)C2)cc1OC (stereo not given)	–	54.8	–	–	–
O=C(NS(=O)(=O)c1ccccc1)c1ccccc1F	–	–	–	–	–
CCN(CC)S(=O)(=O)c1cc(C(=O)OC)ccc1Cl	–	62	–	–	–
CCOC(=O)C1=C(CC)Nc2ccccc2N=C1NC(=O)c1cc(S(=O)(=O)N(C)C)ccc1Cl	–	–	–	–	68.0
CCC(CC)C(=O)Nc1c2cnn(-c3ccccc3)c2nc(=O)n1-c1ccccc1	–	–	–	–	–
O=C(Nc1ccccc1Cl)NC1(C(=O)N2CCCCC2)CCCCC1	·	·	·	–	·
C=C(C)CSc1nnc(-c2cccc(S(=O)(=O)N(C)C)c2)n1-c1cc(OC)ccc1OC	–	85.6	–	–	85.0
COc1cccc(C(=O)/C=C/c2ccc(SC)cc2)c1	–	92	–	–	–
CC(NC(=O)Cn1nc(-c2ccccc2)c2ccccc2c1=O)c1ccccc1 (stereo not given)	–	89	–	–	–
COC(=O)c1c(C)nc2ccccc2c1C(=O)O	–	–	–	–	–
COc1ccc(S(=O)(=O)n2nc(OC(=O)c3ccco3)cc2N)cc1	–	–	–	–	–
O=C(CCn1cnc2ccccc2c1=O)Nc1cccc(Cl)c1	–	–	–	–	–
Cc1onc(-c2ccccc2Cl)c1C(=O)N1CCN(c2nc3ccccc3s2)CC1	–	96	–	·	92
O=C(NC1CCCC1)C1CC1c1ccccc1 (stereo not given)	–	73	–	–	63
SMILES	CYP2C19 act	CYP2C19 inhib	CYP2C9 act	EphB4 ephrin blk	CYP2C9 inhib
CCOC(=O)Cc1nnc(NC(=O)CSc2ccc(Cl)cc2)s1	–	–	–	–	–
CCOC(=O)c1ccc(N2C(=O)c3n[nH]c(C)c3C2c2ccco2)cc1 (stereo not given)	–	81.4	–	–	76.7
CCOc1ccc(C(=O)NCc2ccco2)cc1	–	66	–	·	–
CN(C)CCNC(=O)c1ccc2c(c1)N(Cc1ccc(F)cc1)CCS2	–	–	–	–	–
Cc1ccc(C(=O)Nc2c(-c3cccs3)c(=O)c3ccccc3n2C)cc1	–	–	–	–	98
CCN(CC)S(=O)(=O)c1ccc(F)cc1	·	·	·	–	·
Nc1ccc2nc(-c3ccc(Cl)cc3)[nH]c2c1	–	59	–	·	–
Cc1c(C(=O)N2CCCCCC2)oc2ccccc12	–	91	–	–	–
CCOC(=O)N1CCN(Cc2cccs2)CC1	–	90	–	–	–
CC(=O)N1CCc2cc(S(=O)(=O)NC(CC(C)C)C(=O)N3CCn4c3nc3ccccc34)ccc21 (stereo not given)	–	51	–	–	57
COc1cccc(-n2c(Cc3cc(=O)[nH]c(=O)[nH]3)nnc2SCC(=O)NC2CCCCC2)c1	–	–	–	–	–
Cc1ccc(S(=O)(=O)Nc2ccc3c(c2)nc(CN2CCCC2)n3C)cc1	–	–	–	–	–
CCCn1cc(C(CC(=O)O)C(=O)O)c2ccccc21 (stereo not given)	–	–	–	–	–
Cc1ccc(SCc2nc3ccccc3n2CC(=O)Nc2c(C)cccc2C)cc1	–	–	–	–	–
CC(C)C(c1nnnn1C1CCCC1)N1CCc2ccccc21 (stereo not given)	–	–	–	–	57
COC(=O)c1ccc(C2C(Oc3ccc(OC)cc3)C(=O)N2CCc2ccc(F)cc2)cc1 (stereo not given)	–	56	–	–	–
CN(CC(CC(=O)Nc1nncs1)c1ccccc1)S(=O)(=O)c1ccccc1 (stereo not given)	–	89.8	–	–	54.1
O=C(Nc1cc(=O)[nH]c2ncnn12)c1ccc(Cl)cc1Cl	–	–	–	–	–
COc1ccc(NC(=O)CN(C)S(=O)(=O)c2ccccc2)c([N+](=O)[O-])c1	–	–	–	–	–
COc1cccc(=O)c2c(C)n(C)c(C)c12	–	–	–	–	–
C=CCNc1ncnc2c1cnn2-c1ccc(C)cc1C	–	–	–	·	–
COc1ccc(Sc2cc(C(F)(F)F)nc(-c3ccccn3)n2)cc1	–	–	–	–	66
Cc1cc(C)n(-c2ccc(C(=O)Nc3ccc(S(=O)(=O)NCc4ccco4)cc3)cc2)n1	–	–	–	–	66
CC(=O)OCCCN1c2ccccc2Nc2nnc(-c3ccccc3)cc21	–	61	·	–	·
O=C1/C(=C\c2cccs2)N=C(c2cccs2)N1Nc1ccccc1	–	–	–	–	58
SMILES	CYP2C19 act	CYP2C19 inhib	CYP2C9 act	EphB4 ephrin blk	CYP2C9 inhib
CC(Sc1nnc2ccccn12)C(=O)Nc1ccc(Cl)cn1 (stereo not given)	–	–	–	–	–
O=C(CCCOc1ccc(Cl)cc1Cl)Nc1ccncc1	–	99	–	–	100
COC(=O)c1ccccc1NC(=O)CSc1nc2c(c(=O)n(C)c(=O)n2C)n1C	·	·	·	–	·
Cc1nc(N2CCOCC2)c2cc(-c3ccccc3)sc2n1	–	–	–	·	–
S=C(c1ccc(-c2cccc(Cl)c2)o1)N1CCOCC1	–	50	–	·	–
CC1CCN(S(=O)(=O)c2ccc(NC(=O)CCN3C(=O)c4ccccc4C3=O)cc2)CC1	–	62.4	–	–	94.4
CCNC(=S)NC1CC2CCC(C1)N2Cc1ccccc1 (stereo not given)	–	51.7	–	–	–
COc1ccc(Cn2nnc3c(=O)[nH]c(C(=O)NCCc4ccc(F)cc4)nc32)cc1OC	–	–	–	·	74
